# Measured values published in PubChem BioAssay AID1376 (SRMLSC, 2008).
# Out of some 220,000 compounds screened, about 530 (0.24%) were called active. The entries come from a sample that favours actives as a whole. Results with a measured potency or affinity are listed apart. Unmarked numbers belong to inactive results. Rule as the data show it: active = inhibition above about 13%; inconclusive = no clear call, values can overlap the other calls; inactive = below that.
# Molecular target: Bifunctional protein GlmU (Mycobacterium tuberculosis (strain ATCC 25618 / H37Rv)) (UniProt P9WMN3)
# Test: inhibition of mycobacterial GlmU enzyme – biochemical, glucosamine-1-phosphate acetyltransferase (AID 1376);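 also: 0% = complete reaction with vehicle and 100% = reaction without substrate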
# Details: M. tuberculosis GlmU acetyltransferase enzyme assay; hits give high values;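 tested at 30 µM in the primary screen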
# Chain of Bifunctional protein GlmU (Mycobacterium tuberculosis (strain ATCC 25618 / H37Rv)) (P9WMN3 whole entry, looked up): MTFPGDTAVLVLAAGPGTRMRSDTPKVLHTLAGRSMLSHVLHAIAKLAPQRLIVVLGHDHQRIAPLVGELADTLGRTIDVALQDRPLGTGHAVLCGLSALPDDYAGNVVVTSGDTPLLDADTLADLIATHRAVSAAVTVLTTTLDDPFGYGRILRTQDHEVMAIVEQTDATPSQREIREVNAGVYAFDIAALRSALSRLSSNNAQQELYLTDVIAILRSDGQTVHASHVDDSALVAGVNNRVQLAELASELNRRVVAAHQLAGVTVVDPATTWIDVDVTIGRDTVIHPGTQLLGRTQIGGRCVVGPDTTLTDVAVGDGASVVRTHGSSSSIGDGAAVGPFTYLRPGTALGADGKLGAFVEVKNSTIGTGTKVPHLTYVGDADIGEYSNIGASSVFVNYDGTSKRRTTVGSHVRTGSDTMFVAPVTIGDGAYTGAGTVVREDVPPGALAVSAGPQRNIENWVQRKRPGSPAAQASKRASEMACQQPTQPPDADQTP
row,Compound,inhibition
1,CCN(CC)c1ccc(/C=N/N2CCN(Cc3ccccc3Cl)CC2)c(O)c1,14.1% (active)
2,O=C(NCC(c1cccnc1)N1CCN(c2ccccc2F)CC1)OCc1ccccc1 (stereo unspecified),-3.82%
3,CC(Sc1ncc(C(F)(F)F)cc1Cl)C(=O)NC(N)=O (stereo unspecified),-5.25%
4,CC1(C)NC(=O)N(CCOCCOc2c(Cl)cc(Cl)cc2Cl)C1=O,2.47%
5,Cc1ccc(C2=CSC3=NS(=O)(=O)CCN23)cc1C,-2.13%
6,COc1cc(OC)cc(C(=O)O/N=C(\N)c2ccccn2)c1,-3.71%
7,O=C(O)C1Nc2c(O)cccc2C2C=CCC12 (stereo unspecified),33.7% (active)
8,Cc1ccc2c(C(=O)CN3CCN(c4ccccc4)CC3)c(C)[nH]c2c1,14.3% (active)
9,O=C(Nc1ccc(F)cc1F)N1CCN(c2ncccn2)CC1,1.49%
10,Cc1ccc(C(=O)Nc2ccc(C(=O)O)cc2)cc1S(=O)(=O)NCc1ccccc1,-0.6%
11,CSC1=NCCN1C(=O)c1c(-c2ccccc2Cl)noc1C,-1.36%
12,Cc1ccc(CNC(=O)CCS(=O)(=O)c2ccc(C)cc2)cc1,-0.32%
13,CCn1c2ccccc2c2cc(/C=N/n3c(-c4cc(C)[nH]n4)n[nH]c3=S)ccc21,2.92%
14,O=C(/C=C/c1ccco1)Nc1cccc(C(=O)Nc2ccccc2C(=O)O)c1,14.7% (active)
15,Cc1nn(CC(=O)Nc2sc3c(c2C#N)CCC(C(C)(C)C)C3)c(C)c1[N+](=O)[O-] (stereo unspecified),14.3% (active)
16,CC(C)CC12CN3CCN(CC(C3)/C1=N/O)C2,0.59%
17,CCOc1ccc(NC2CCN(C(C)=O)CC2)cc1,4.14%
18,CC(C)(C)C1CCC(=NNC(=O)c2cc3c(s2)CCCC3)CC1 (stereo unspecified),-4.64%
19,CCCc1ccc(C(=O)NNC(=O)c2ccc(Br)cc2)cc1,1.63%
20,O=C(N/N=C/C1=Cc2ccccc2OC1)c1ccncc1,-1.23%
21,Cc1[nH]c2ccccc2c1C(=O)COC(=O)CCS(=O)(=O)c1ccccc1Cl,0.91%
22,O=c1cc2c(=O)oc3cc(O)c(O)oc3c2c(O)c1O,16.8% (active)
23,COC(C[C@H]1O[C@@H]1C(=O)[C@H](C)OCc1ccccc1)OC,5.93%

row,Compound,inhibition
1,NC(=O)c1ccc(-n2nnnc2Oc2ccc(Br)cc2)cc1,-0.77%
2,O=c1[nH]c2ccccc2nc1NCCN1CCOCC1,-0.64%
3,COCCNC(=O)C1CC2Cn3c(nc4cc(C)c(C)cc43)C2N1C (stereo unspecified),1.27%
4,Cc1csc(SC(C)C(=O)Nc2ccc(S(=O)(=O)N3CCCC3)cc2)n1 (stereo unspecified),-1.61%
5,Oc1c(Cl)cc(Cl)cc1C=Nc1ccc(Br)cc1,5.27%
6,CC(OC(=O)c1cccs1)C(=O)NCc1cccs1 (stereo unspecified),-4.58%
7,COC(=O)c1ccc(S(=O)(=O)N2CCC(O)CC2)n1C,-2.92%
8,Fc1ccc(OCc2nn3cnnc3s2)cc1,18.4% (active)
9,Cc1ccc(NS(=O)(=O)c2ccc(C3CCCCC3)cc2)cc1,-5.89%
10,COC(=O)c1ccc(OCC(=O)c2ccccc2)cc1,2.96%
11,O=[N+]([O-])c1cccc(-c2csc(CS(=O)(=O)Cc3ccco3)n2)c1,1.82%
12,Cc1ccc(N2CC(C(=O)NCCC(C)C)CC2=O)cc1 (stereo unspecified),1.29%
13,Cc1ccc(S(=O)(=O)c2cc(O)ccc2O)cc1C,5.34%
14,CC[N+](CC)(CC)CCCOC(=O)C(O)(c1ccccc1)C1CCCCC1 (stereo unspecified),-1.3%
15,CN(CC(=O)Nc1cccc(F)c1)C(=O)CCCc1cccs1,-1.08%
16,CCOC(=O)C1=C(C)Nc2nc3ccccc3n2C1c1ccc(O)cc1 (stereo unspecified),6.95%
17,O=C(O)c1cccc(S(=O)(=O)N2CCN(C(c3ccccc3)c3ccccc3)CC2)c1,-1.93%
18,COc1cccc(NC(=O)CN(C)C(C)C(=O)Nc2cc([N+](=O)[O-])ccc2Cl)c1 (stereo unspecified),-8.73%
19,CC1=C/C(=N\OS(=O)(=O)c2ccccc2)C(C)=CC1=O,10.7%
20,CCn1c(CSc2nc3ccccc3s2)nnc1SCC(=O)c1ccc(O)c(O)c1,5.09%
21,O=C(Nc1ccc(Cl)cc1)Nc1ccccc1C(=O)O,-1.73%
22,Cc1ccc(O)c(CCc2ccccc2)n1,-3.57%
23,CC1(C)CC(=O)C2=C(C1)NC(=O)C21C(C(=O)OC(C)(C)C)=C(N)Oc2ccc(Br)cc21 (stereo unspecified),4.2%
